Compound activity deposited in PubChem by National Center for Advancing Translational Sciences (NCATS).
An excerpt weighted towards active compounds, which were near 22% of everything screened.
LmPK inh: blocks Leishmania mexicana pyruvate kinase activity; Potency, µM (titrated, usually from 57.5 µM), for inactives: top-dose activity change, negative = inhibition, actives largely listed as inhibitors; Q27686; purified LmPK, Kinase-Glo ATP luminescence, 1 h; AID 1721; 0.37% of 290,000 active; also: potency is read from the fitted curve at half-maximal effect; % is scaled to controls: 0 for no effect and ±100 for the full control effect
Target sequence (Q27686 whole entry, looked up): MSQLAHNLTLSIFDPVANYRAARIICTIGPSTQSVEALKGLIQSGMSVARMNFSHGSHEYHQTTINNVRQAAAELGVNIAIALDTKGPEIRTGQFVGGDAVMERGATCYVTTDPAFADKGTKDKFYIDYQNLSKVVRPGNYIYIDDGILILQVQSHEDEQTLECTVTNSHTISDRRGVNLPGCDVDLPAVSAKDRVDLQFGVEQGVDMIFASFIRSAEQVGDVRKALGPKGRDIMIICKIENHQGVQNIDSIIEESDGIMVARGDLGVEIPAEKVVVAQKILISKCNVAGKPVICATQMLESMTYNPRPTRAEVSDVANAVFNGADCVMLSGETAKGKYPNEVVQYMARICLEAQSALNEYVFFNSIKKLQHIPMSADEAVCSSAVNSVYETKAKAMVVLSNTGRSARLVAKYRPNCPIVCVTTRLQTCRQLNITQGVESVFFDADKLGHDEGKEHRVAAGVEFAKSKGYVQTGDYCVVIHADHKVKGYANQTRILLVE
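Kinase-Glo luminescence read after 1 h RT reaction of 0.1 nM LmPK with 0.5 mM PEP and 0.1 mM ADP. Activity scaled between uninhibited and enzyme-free controls.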
Shiga inhibitor: inhibitors of Shiga toxin in Vero cells | Vero cells, Shiga toxin protein synthesis inhibition reporter | inhibition, % at 38.7 µM | 9.2% of 290,000 active | AID 2315; in the data active = inhibition mostly above about 28%, no sharp cut-off; inactive = mostly below about 43%; also: 0% is about no effect
Pf growth 48h: P. falciparum growth inhibition at 48 hours (one generation). P. falciparum luciferase growth in erythrocytes, 48 h. Potency, µM (highest dose often 28.7 µM), inactives show at the top dose activity change, negative = inhibition, hits mostly inhibitors. 5.9% of 310,000 active. AID 504832; also: potency is read from the fitted curve at half-maximal effect; % is scaled to controls: 0 for no effect and ±100 for the full control effect
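Read-out is firefly luciferase luminescence from an integrated reporter in P. falciparum, so falling signal marks reduced parasite growth. Infected erythrocytes were at 2% hematocrit and 0.1% parasitemia (final) in Albumax-supplemented RPMI 1640.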
Pf growth 96h: inhibits malaria parasite growth, 96 h; 6.9% of 320,000 active; AID 504834; P. falciparum luciferase reporter growth, 96 h; Potency, µM (doses to about 28.7 µM), for inactives: at the highest dose activity change, negative = inhibition, usual class: inhibitors; also: potency is read from the fitted curve at half-maximal effect; % is scaled to controls: 0 for no effect and ±100 for the full control effect
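P. falciparum expressing integrated firefly luciferase, in erythrocytes at 2% hematocrit, 0.05% parasitemia, incubated with compounds 96 h at 37 C, 5% CO2. Growth inhibition read as loss of luminescence; two-generation exposure targets delayed-death apicoplast inhibitors.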
CHX counter: counter-screen for Shiga toxin inhibitors: cycloheximide protein synthesis inhibition; cell reporter, cycloheximide protein synthesis inhibition counterscreen; max response, %; 12% of 300,000 active; in the data active = max response mostly above about 13%, no sharp cut-off; inactive = mostly below about 14%; also: read at 38.3 µM for the half of the compounds with a filed dose; 0% is about no effect
* marks the source's active call; other numbers are inactive results; u = inconclusive; x = no result given; [ ] = another dose, or the depositor's remark. Unless noted, calls follow the shape of the dose curve; as a rule, active = well fitted inhibition curve with a large enough effect; inconclusive = small, poorly fitted or top-dose-only effect, or another doubt; inactive = no such curve, though single readings can be large or run the other way.

SMILES | LmPK inh | Shiga inhibitor | Pf growth 48h | Pf growth 96h | CHX counter
Cc1cc(N/N=C/c2ccc(Cl)cc2)nc(NCc2ccccc2)n1 | -1% | -5 | 1µM* | 0.74µM* | 12
O=C(NCc1ccccn1)C1CCN(S(=O)(=O)N2CCC3(CC2)OCCO3)CC1 | 1% | -3 | -6% | 10µM* | -3
CCN1CCc2nc(N)oc2CC1 | x | x | 14% | 35% | x
CCN1CCN(c2ncnc3scc(-c4ccc(OC)cc4)c23)CC1 | 0% | -8 | -1%[0.00184 µM] | 14% | -4
Cc1ccc(N(C(=O)c2snc(C(N)=O)c2N)C(C(=O)NCC2CCCO2)c2ccc3ncccc3c2)cc1 (configuration not stated) | 0% | -6 | u | 2% | -2
NC(=O)[C@@H]1CCCN1Cc1nc(Cc2ccccc2Cl)no1 | -1% | -2 | 2% | 3.7µM* | -2
O=C(NCCN1CCCC1)c1ccc(Br)cc1 | 11% | x | 58% | -37% | -4
CC1=C([N+](=O)[O-])C(c2ccc(Cl)cc2)NC(=O)N1 (configuration not stated) | 6% | 18 | -173% | u | -3
CCN(CC)S(=O)(=O)c1ccc(N2CCCC2)c(NC(=O)c2ccc(N3CCCC3=O)cc2)c1 | x | x | 13µM* | 12µM* | x
O=C(Nc1cnn(Cc2ccc(Cl)cc2Cl)c1)c1noc2c1CCCC2 | 5% | 11 | -6% | 1% | 14*
O=C1/C(=N\S(=O)(=O)c2cccs2)C([n+]2cccc(Cc3ccccc3)c2)=C([O-])c2ccccc21 | 0% | -15 | 1.7µM* | 0.74µM* | -1
O=Cc1cc(Br)c(OC(=O)N2CCOCC2)c(Br)c1 | -6% | 2 | 10% | -10% | 5
COc1ccc(CC(=O)n2[nH]c(=O)ccc2=O)cc1OC | -3% | 41* | 10% | 23% | 15
C/C(=N\NC1=N[C@H]2CS(=O)(=O)C[C@H]2S1)c1ccccc1 | -4% | -5 | 28% | 12% | -1
Cn1cnnc1SCc1ccc(C(=O)N=Nc2c(O)n(Cc3ccc(Cl)cc3)c3ccccc23)cc1 | 1% | 11 | 2.3µM* | 3.7µM* | -2
N#CCCN1CCN(S(=O)(=O)c2ccc(S(=O)(=O)NC3CCCC3)cc2)CC1 | 2% | 10 | 8% | u | 6
CCCOc1ccc(N2C(=O)CC(SCCN)C2=O)cc1 (configuration not stated) | -22% | 93* | 216% | u | 50*
O=C(CCN1C(=O)c2ccccc2C1=O)Nc1nc2ccccc2s1 | 0% | -38 | 3% | 137% | 19*
COc1ccccc1N1CCN(/N=C(\C)c2ccccc2O)CC1 | -1% | 34* | 26% | -26% | 32*
CCOC(=O)c1c(S(=O)(=O)NCC(=O)N2CCN(c3ccc(F)cc3)CC2)c(C)n(C)c1C | 0% | 10 | u | -1% | 1
O=C(NC(=S)NNC(=O)c1ccc(Cl)cc1Cl)c1cccnc1 | 1% | 32 | 0% | u | -3
O=C(NC1CC2CCCC(C1)N2C(=O)NC1CCCCC1)c1ccc(F)cc1 (configuration not stated) | 1% | -6 | u | x | -6
COc1cc(/C=C2\SC(=Nc3ccccc3)NC2=O)cc(Cl)c1O | 0% | -12 | 0% | 6.6µM* | 2
Cc1cccc(Nc2ncnc3c2cnn3C)c1 | -1% | 31 | 8% | -30% | 9
CN(C)c1nc(NC(C)(C)C)nc(SCC(=O)Nc2ccccc2)n1 | -8% | -1 | 15µM* | -4% | 6
SMILES | LmPK inh | Shiga inhibitor | Pf growth 48h | Pf growth 96h | CHX counter
COc1cc2c(cc1NC(=O)c1cccc(S(=O)(=O)N(C)C)c1)oc1ccccc12 | 4% | 67* | 15% | 68% | 25*
COc1cccc(C(=O)NCCC2=CCCCC2)c1OC | -5% | 108* | 72% | 17% | 33*
O=C(NC1CC1)C1=C[C@H](c2ccc(C(F)(F)F)cc2)C[C@H](OCc2ccc(CO)cc2)O1 | 3% | 28* | u | u | 24*
Cc1ccc(Nc2nnc(SCC(=O)c3ccc(Br)s3)s2)c(C)c1 | -3% | 17 | -4% | 1µM* | 8
C#CCOCCOCCOCCNc1nc(N2CCN(C(=O)[C@H](CCC(=O)O)n3cc(C(N)[C@H](C)CC)nn3)CC2)nc(N2CCN(C(=O)[C@H](CCC(=O)O)n3cc(C(N)[C@H](C)CC)nn3)CC2)n1 (some centres not stated) | 0% | -14 | u | 4% | 2
O=C(CSc1nc(Nc2ccccc2)nc(N2CCOCC2)n1)Nc1ccc2c(c1)OCCO2 | 5% | -23 | 9.3µM* | x | -4
CCOC(=O)c1cnn(CCOC(=O)Cc2cccs2)c1NC(=O)Cc1cccs1 | 1% | 10 | 69% | 9.3µM* | -3
COCCCNCCCCOc1ccc(OCc2ccccc2)cc1 | -1% | 97* | u | -4% | 30*
CC(C)(C)c1ccc(C(=O)Nc2sc3c(c2C(=O)O)CCC3)cc1 | 3% | 20 | -29% | 28% | 8
COc1cccc(Cn2c(N)c(C#N)c3nc4ccccc4nc32)c1OC | 3% | -4 | u | 10µM* | -6
Cc1nnc(NC(=O)c2oc3ccccc3c2C)s1 | -11% | 90* | 116% | 201% | 36*
O=C1c2ccccc2NC(c2ccccc2O)N1O (configuration not stated) | -2% | -10 | x | u | -2
CNC(=O)NC(=S)NC(=O)c1ccc(OC)cc1 | -11% | 2 | 36% | 53% | -3
COc1cccc(-c2cc(C(=O)N3CCCc4ccccc43)no2)c1 | 7% | 46* | u | u | 28*
COc1cc(-c2noc(C)c2C#Cc2ccc(N)cc2)cc(OC)c1OC | 5% | 12 | 0% | u | 14*
COc1ccc(OC)c(S(=O)(=O)NC(C)c2ccc(-n3ccnc3)cc2)c1 (configuration not stated) | x | x | u | 4% | x
COc1ccc(N2CCN(C(=O)CCS(=O)(=O)c3ccc4c(c3)NC(=O)C(C)S4)CC2)cc1 (configuration not stated) | -2% | -8 | u | 9.3µM* | -4
NS(=O)(=O)c1ccc(CCNC(=O)c2cc([N+](=O)[O-])ccc2N2CCCCC2)cc1 | 1% | -4 | u | u | 4
CCOC(=O)c1[nH]c2ccc(OC)cc2c1NC(=S)N1CCN(c2ccccc2OC)CC1 | -1% | 9 | u | -28% | 5
COc1ccc(C)cc1Cn1nnc2ccccc21 | x | x | u | 33% | x
COc1cccc(C(=O)N2CCN(S(C)(=O)=O)CC2)c1 | -9% | -9 | x | -1% | -1
Cn1nc([N+](=O)[O-])nc1N1CCOCC1 | 1% | -6 | 8% | 10% | -3
COc1ccc(NC(=O)Nc2cc(C)ccc2F)cc1OC | -6% | 41* | 47% | u | 18*
O=C(c1ccc(S(=O)(=O)N2CCCC2)cc1)N1CCN(Cc2ccc3c(c2)OCO3)CC1 | -2% | -4 | u | x | -2
O=C(N/N=C/c1cc([N+](=O)[O-])ccc1O)c1c[nH]c2ccccc12 | 4% | 11 | u | u | -3
